Tested on: TAOK3
Conditions: concentration: 1 μM, replicates: in singlicate; n = 1
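Note: KINOMEscan kinase panel screen.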

SMILES | %Inh [%]
COc1cccc(NC(=O)Nc2ccc(C)c(-c3ccc(C(=O)Nc4ccncc4)cc3)c2)c1 [GSK1398474] | 4
COc1cccc(CNC(=O)NC2CCN(c3ccnc(Nc4ccc(F)cc4)n3)C2)c1 (stereo not drawn) [GSK1379723] | 0
CC(=O)c1c(C)c2cnc(Nc3ccn(C)n3)nc2n(C2CCCC2)c1=O | 0
O=C1NC(=O)C(c2ccc(Cl)cc2)=C1Nc1ccc(O)cc1 [SB-340867] | 0
COc1ccc(CSc2nnc(-c3ccc4c(c3)CCO4)o2)cc1 | 0
COc1nccc(-c2c(-c3ccc(F)cc3)ncn2CCCN2CCOCC2)n1 [SB-282852] | 0
COC(=O)C(Cc1ccccc1)NC(=O)NC1CCN(c2ccnc(Nc3ccc(F)cc3)n2)C1 (stereo not drawn) [GSK1379714] | 0
COc1cccc(C2=C(Nc3cc(Cl)c(O)c(Cl)c3)C(=O)NC2=O)c1 [SB-390767] | 29
Cc1ccc(NC(=O)Nc2ccc(Cl)cc2)cc1-c1ccc(C(=O)Nc2ccncc2)cc1 [GSK1398472] | 0
CCn1c(-c2ccccc2)nc2cnccc21 [SB-733416] | 1

Tested on: TBK1
Conditions: concentration: 1 μM, replicates: in singlicate; n = 1

SMILES | %Inh [%]
O=C(Nc1n[nH]c2cc(-c3ccsc3)ccc12)C1CC1 [SB-732932] | 9
CC[C@@H]1CO[C@H](C(=O)Nc2ccccc2)CN1c1cc(-c2ccc3c(N)n[nH]c3c2)nc(NC)n1 [GSK2376236] | 31
CNc1cc(-c2ccc3c(N)n[nH]c3c2)nc(N)n1 [GSK2224810] | 9
COC(=O)C(NC(=O)NC1CCN(c2ccnc(Nc3ccc(F)cc3)n2)C1)c1ccccc1 (stereo not drawn) [GSK1379712] | 18
Cc1ccccc1Cn1ccn2c(=O)cc(N3CCOCC3)nc12 [GSK2269905] | 0
Fc1ccc(-c2nn3cccc(F)c3c2-c2ccncc2)cc1 [GW475620] | 22
COc1ccc(Nc2nccc(-c3ccc(NC(=O)c4cc5cc(F)ccc5[nH]4)cc3)n2)cc1 [GSK1229496] | 11
COc1ccc(Nc2nccc(N3CCC(NC(=O)c4cc5ccccc5s4)C3)n2)cc1 (stereo not drawn) [GSK1379738] | 22
COc1ccc(-c2coc3ccc(-c4nnc(C)o4)cc23)cc1 | 30
CNCc1ccc2nc(NC(=O)c3ccc(C(C)(C)C)cc3)cn2c1 | 0
CS(=O)(=O)CCNCc1nc(-c2ccc3ncnc(Nc4ccc(OCc5ccccc5)c(Cl)c4)c3c2)cs1.Cl [GW582764] | 0
Cl.Cl.Cl.N#Cc1ccc(CCNc2nccc(-c3cccc(CN4CCNCC4)c3)n2)cc1 [GSK2137462] | 19
Cc1c(Cn2c3ccccc3n3c(=O)cc(N4CCOCC4)nc23)cccc1C(F)(F)F [GSK2306394] | 13
CC(C)c1ccc(O)cc1Nc1ccnc2ccc(C(F)(F)F)cc12 [GW482059] | 0
O=C(Nc1n[nH]c2nc(-c3cccs3)c(Br)cc12)C1CC1 [SB-735297] | 33
Cc1cnc(N)c(/C=C/c2cncc(C(=O)NCCc3ccc(Cl)cc3Cl)c2)c1.Cl [GSK190937] | 12
c1ccc(-c2ccnc3[nH]ccc23)cc1 [SB-693578] | 11
O=C(Nc1n[nH]c2nc(-c3ccco3)c(Br)cc12)C1CCN(Cc2ccccc2)C1.O=C(O)[C@H](O)[C@@H](O)C(=O)O (stereo not drawn) [SB-742034] | 18
CCCCc1nn2ncccc2c1-c1ccnc(NC2CC2)n1 [GW684374] | 7
CC(=O)c1cccc(NC(=O)NC2CCN(c3ccnc(Nc4ccc(F)cc4)n3)C2)c1 (stereo not drawn) [GSK1379710] | 18
COc1ccc(Nc2nccc(N3CCC(NC(=O)C(C)c4ccc(Cl)cc4)C3)n2)cc1 (stereo not drawn) [GSK1379735] | 4
CS(=O)(=O)CCNCc1nc(-c2ccc3ncnc(Nc4ccc5c(cnn5Cc5ccccc5)c4)c3c2)cs1.Cl.Cl [GW569716] | 0
Cc1ccc(-c2nc(Nc3ccncc3)c3ccccc3n2)s1 [GSK189015] | 7
Cc1cccc2c(-c3ccncn3)c(-c3ccc(F)cc3)nn12 [GW515532] | 0
Cc1ccc(NC(=O)Nc2ccc(Cl)c(C(F)(F)F)c2)cc1-c1ccc(C(=O)Nc2ccncc2)cc1 [GSK1398470] | 17
COc1ccc(Nc2nccc(NCCNC(=O)Nc3cc(C)ccc3C)n2)cc1 [GSK1379899] | 0

Source: PMC5540273 (PLoS ONE, 2017)
